Assay outcomes (PubChem BioAssay)
G9a block – G9a (human) methyltransferase inhibition | Q96KQ7 | G9a H3K9 monomethylation, AlphaScreen, 2 h | Potency, µM (top dose mostly 102 µM), for the others: at the highest dose activity, negative = inhibition, actives largely listed as inhibitors | hit rate 8.8% among 350,000; note: potency is the fitted concentration of half-maximal effect; % is set by controls: 0 for no effect and ±100 for the full control effect; nearly all actives have a fitted effect of over 75% in size
Target sequence (Q96KQ7 913-1193 limits assumed): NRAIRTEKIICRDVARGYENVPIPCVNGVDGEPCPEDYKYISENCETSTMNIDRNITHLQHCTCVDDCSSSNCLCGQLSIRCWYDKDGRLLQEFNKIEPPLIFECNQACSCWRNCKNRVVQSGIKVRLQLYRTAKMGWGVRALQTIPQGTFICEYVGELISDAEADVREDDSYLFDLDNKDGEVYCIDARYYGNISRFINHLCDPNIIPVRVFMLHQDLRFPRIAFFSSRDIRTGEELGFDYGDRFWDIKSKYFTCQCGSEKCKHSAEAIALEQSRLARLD
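Quantitative HTS format: methyltransferase activity on a biotin-tagged H3K9 peptide is measured by AlphaScreen, using a rabbit anti-monomethyl-H3K9 antibody with streptavidin donor and anti-IgG acceptor beads. Final levels are 20 nM enzyme, 500 nM peptide, 20 uM SAM; 2 h RT.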
PI5P4Ka inh – PI5P4K alpha (human) kinase inhibition; P48426; PI5P4Kalpha enzyme, ADP-Glo luminescence, 60 min; stronger effect = lower value; max response, %; hit rate 1.2% among 330,000; active = max response of -50% or lower; inconclusive = between -30% and -50%; inactive = -30% or higher; note: value at the top dose of about 77 µM; % is set by controls: 0 for no effect and ±100 for the full control effect
Target sequence (P48426 whole entry, looked up): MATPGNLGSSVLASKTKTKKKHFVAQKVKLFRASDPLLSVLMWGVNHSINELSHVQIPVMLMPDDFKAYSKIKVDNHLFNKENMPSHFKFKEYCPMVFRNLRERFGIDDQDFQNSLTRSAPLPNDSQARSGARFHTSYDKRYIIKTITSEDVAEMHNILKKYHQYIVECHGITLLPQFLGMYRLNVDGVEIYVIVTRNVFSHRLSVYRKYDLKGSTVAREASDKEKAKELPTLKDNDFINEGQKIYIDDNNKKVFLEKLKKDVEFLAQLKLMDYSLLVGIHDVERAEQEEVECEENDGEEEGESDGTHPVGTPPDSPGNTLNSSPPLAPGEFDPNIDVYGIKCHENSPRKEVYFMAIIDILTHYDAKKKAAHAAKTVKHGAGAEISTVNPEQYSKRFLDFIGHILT
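Controls without substrate or without enzyme flank wells where PI5P4Kalpha converts substrate using 5 microM ATP (final). Incubation lasts 60 minutes at room temperature; ADP formed is read by ADP-Glo luminescence.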
L3MBTL1 block – blocks human L3MBTL1; Q9Y468; AlphaScreen L3MBTL1–H3K9me1 peptide binding; Potency, µM (series often up to 57.1 µM), without a hit: at the highest dose activity, negative = inhibition, most hits filed as inhibitors; hit rate 0.66% among 230,000; AID 485360; note: potency is the fitted concentration of half-maximal effect; % is set by controls: 0 for no effect and ±100 for the full control effect; nearly all actives have a fitted effect of over 60% in size
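First, the protein-peptide complex forms for 30 min at room temperature (L3MBTL1 50 nM, biotinylated H3K9me1 peptide 75 nM). Next, compounds are pin-transferred and incubated 30 min. Finally, AlphaScreen beads are added and read after 30 min.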
HP1b chromo inh – HP1-beta chromodomain-methylated histone interaction inhibition; P83916; AlphaScreen HP1-beta / biotin-H3K9me3 peptide binding; Potency, µM (top dose mostly 114 µM), inactives show at the highest dose activity change, negative = inhibition, actives largely listed as inhibitors; hit rate 0.56% among 390,000; note: potency is the fitted concentration of half-maximal effect; nearly all actives have a fitted effect of over 70% in size
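HP1-beta protein (50 nM final) preincubated 30 min at room temperature with biotinylated H3(1-18)K9me3 peptide (50 nM) in PBS pH 7.4, 0.01% Tween-20, then compound added for 30 min. AlphaScreen streptavidin donor/nickel chelate acceptor beads (10 ug/mL final), 30 min dark, luminescence read.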
JMJD2A Tudor inh – JMJD2A Tudor domain (human) inhibition; O75164; AlphaScreen JMJD2A-Tudor / H3K4me3 peptide binding; Potency, µM (top dose mostly 114 µM), for the others: at the highest dose activity change, negative = inhibition, hits mostly inhibitors; hit rate 4.4% among 390,000; note: potency is the fitted concentration of half-maximal effect; % is set by controls: 0 for no effect and ±100 for the full control effect; nearly all actives have a fitted effect of over 50% in size
BAZ2B block – inhibitors of human BAZ2B bromodomain | AlphaScreen BAZ2B-H3K14Ac peptide displacement | Potency, µM (top dose mostly 114 µM), without a hit: top-dose activity change, negative = inhibition, hits mostly inhibitors | hit rate 4.4% among 360,000 | AID 504333; note: potency is the fitted concentration of half-maximal effect; % is set by controls: 0 for no effect and ±100 for the full control effect; nearly all actives have a fitted effect of over 60% in size
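Compounds, titrated to a top concentration of 110 uM, were incubated 30 min at room temperature with preformed BAZ2B/acetyl-K14 H3 peptide complex (50 nM each). Proximity signal was measured by AlphaScreen after 20 min with beads.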
Starred values were filed as active, the others as inactive; ? = inconclusive; . = no result given; [ ] = remark or other dose. Sampled rows, rich in hits. Any-hit rate of the full collection: about 11%. Unless noted, calls come from the whole dose curve; as a rule, active = well fitted inhibition curve with a large enough effect; inconclusive = small, poorly fitted or top-dose-only effect; inactive = no such curve, though single readings can be large or run the other way.

SMILES | G9a block | PI5P4Ka inh | L3MBTL1 block | HP1b chromo inh | JMJD2A Tudor inh | BAZ2B block
COc1cccc(NC(=O)C2CCCN(S(=O)(=O)c3cn(C(C)C)cn3)C2)c1 (configuration not stated) | -10%[59 µM] | . | . | 26% | -13% | -9%
CS(=O)(=O)N1CCC[C@@]2(CCN(C(=O)Nc3cccc(C#N)c3)C2)C1 | -1%[12.7 µM] | . | . | . | . | .
FC(F)(F)c1ccc(/C=N/N2CCN(Cc3ccccc3)CC2)cc1 | ? | -2 | -11% | ? | ? | ?
COc1ccc(NC(=O)CN2CCN(CC(=O)Nc3ccccc3Cl)CC2)cc1Cl | . | -5 | -1% | 9% | -5%[57.1 µM] | -12%
CCCNC(=S)N(Cc1ccccc1)Cc1nc2ccccc2c(=O)[nH]1 | 7.1µM* | -2 | 6% | 9% | -17% | -7%
Cc1ccc(-c2c3c(=O)n(C)c(=O)n(C)c3c3c(C(F)(F)F)nc4ccccc4n23)cc1 | 48%[59 µM] | . | . | 92% | 22% | 20%
Cc1cc(C)nc(SCc2csc(N)n2)n1 | 50µM* | 0 | 7% | 35% | 4% | -21%
Cn1c(CCNC(=O)c2cccs2)n[nH]c1=S | 22µM* | -7 | 0% | 2% | 18µM* | 3%
Oc1cc(O)c2c(c1)O[C@H](c1ccc(O)c(O)c1)[C@H](O)C2 | 10µM* | -2 | -26% | 18% | -17% | ?
COc1cc(S(=O)(=O)Nc2ccc(C(=O)NCC(=O)O)cc2)ccc1NC(C)=O | 50µM* | 3 | 1% | 29% | 3% | -13%
COc1ccccc1N1CCN(C2CCCN(Cc3ccccc3OCCO)C2)CC1 (configuration not stated) | 79µM* | 0 | -4% | 27% | -16% | 0%
Cc1ccc(/C=N/NC(=O)CNC(=O)c2ccc(S(=O)(=O)N3CCCC3)cc2)o1 | 45µM* | -2 | 0% | 37% | -10% | -14%
COc1ccc(OC(=O)Nc2ccccc2)cc1 | 1%[59 µM] | . | . | 18% | 0% | 7%
CCOC(=O)CSc1nc2c(sc(=S)n2-c2ccccc2)c(=O)n1-c1ccc(OC)cc1OC | 1.6µM* | ? | . | ? | ? | -34%
COc1cccc(CNC(=O)CN2C(=O)CSc3ccc(S(=O)(=O)N(C)C)cc32)c1 | -4%[59 µM] | . | . | 31% | -3% | -15%
NS(=O)(=O)c1ccc(NC(=O)c2c(Cl)cccc2Cl)cc1 | 1%[0.501 µM] | ? | 3% | -7% | 28µM* | 5%
COc1ccc(S(=O)(=O)N/N=C(/C)c2ccncc2)c(OC)c1 | 25µM* | -1 | . | 55% | 2% | -3%
O=C(CSc1nnc(-c2ccc(C(F)(F)F)cn2)o1)Nc1cccc(Cl)c1 | 29% | -1 | -11% | 21% | -10% | 50µM*
C=CCNCCOc1ccccc1-c1ccccc1 | -1%[59 µM] | 14 | 10% | 46% | -6% | 6%
O=C(c1cccc(F)c1)N1CCC2(CC1)CN(c1ccccn1)C2 | 40%[12.7 µM] | . | . | . | . | .
COc1ccc(C(=O)CSc2n[nH]c(-c3ccco3)n2)cc1 | ? | . | 0% | 14% | -12% | -3%
CC(C)NC(=O)COc1ccc(Cl)cc1Cl | -6% | . | . | 25% | 0% | 2%
Cc1ccc(CNC(=O)C2CCC(CNS(=O)(=O)c3ccc(C)cc3)CC2)cc1 (configuration not stated) | -14%[59 µM] | . | . | 27% | -13% | 1%
S=C(Nc1ccccc1)Nc1nc2ccccc2n1CCOc1ccccc1 | -39%[59 µM] | . | 10µM* | -10% | 45µM* | 6.3µM*
O=c1[nH]c2ccc(Cl)cc2c(-c2ccccc2)c1SC(=S)N1CCCCC1 | 11µM* | ? | . | ? | ? | ?
SMILES | G9a block | PI5P4Ka inh | L3MBTL1 block | HP1b chromo inh | JMJD2A Tudor inh | BAZ2B block
O=C(NNc1ccc(Cl)cc1)c1sccc1Cl | . | -1 | 10% | 12% | ? | ?
NC(=O)c1ccsc1NC(=O)c1ccc(S(=O)(=O)N2CCCc3ccccc32)cc1 | 50µM* | -7 | -4% | 13% | -34% | ?
COc1cc(CC(=O)Nc2ccc(S(=O)(=O)N(C)C)cc2)cc(OC)c1OC | 50µM* | . | -1% | 38% | -9% | 26%
C=C1CCN(C(Cc2ccccc2)C(=O)O)S(=O)(=O)c2ccccc21 (configuration not stated) | . | . | . | 35% | 1% | .
COc1ccc(Cl)cc1NC(=S)NNC(=O)CC(C)C | 25%[12.7 µM] | 9 | 3% | 8% | -22% | -3%
CCn1c(C)cc2c(c1=O)C(c1ccc3c(c1)OCO3)C(C#N)=C(N)O2 (configuration not stated) | -24%[12.7 µM] | . | 7% | 15% | -6% | 6%
COC(=O)c1[nH]c(C)c(/C(O)=C2\C(=O)C(=O)N(CCN(C)C)C2c2ccccc2OC)c1C (configuration not stated) | ? | 1 | -5% | 18% | 45µM* | -34%
O=C(CN1CCN(Cc2ccccc2)CC1)N1CCCc2ccccc21 | ? | 2 | . | ? | 4.5µM* | 20µM*
O=C(O)Cc1ccc(C(=O)c2ccccc2F)s1 | 45µM* | -18 | . | 29% | -5% | -22%
O=c1[nH]cccc1-c1nc2ccccc2n1Cc1cccc(Cl)c1 | 21% | -10 | . | 21% | -7% | 2%
COc1ccc(NC(=O)c2cc3cccc(OC)c3oc2=Nc2ccc(C(=O)O)cc2)cc1OC | 40µM* | 0 | . | 17% | -19% | -32%
COc1ccc(CN2CCNC(=O)C2CC(=O)N(C)CC2CCOCC2)cc1C (configuration not stated) | 79µM* | 7 | . | 29% | -17% | -23%
COc1ccccc1/C=C/CN1CCCCC1 | 28µM* | -2 | -13% | ? | 1.4µM* | 79µM*
COc1cccc(Nc2nc(-c3sc(N)nc3C)cs2)c1 | ? | . | -9% | ? | ? | 40µM*
COc1ccc(NC(=O)N2CCCC3(CCN(C(C)=O)CC3)C2)cc1 | 6%[12.7 µM] | . | . | . | . | .
CCCN1CCN(c2nnc(-n3cccc3C(=O)Nc3cc(Cl)ccc3C)s2)CC1 | ? | . | . | 12% | ? | ?
COc1ccccc1NCc1ccc([N+](=O)[O-])s1 | 7.9µM* | -13 | -8% | ? | ? | 50µM*
CCOC(=O)C1CCN(C(c2cc3ccc(C)cc3[nH]c2=O)c2nnnn2C2CCCCC2)CC1 (configuration not stated) | 22µM* | . | 0% | 7% | -18% | -5%
CCOCCCn1c(-c2ccc(Cl)cc2)n[nH]c1=S | 1.8µM* | -4 | . | -21% | 4µM* | -6%
